Rows were chosen to be rich in hits. Some 1.7% of all compounds tested hit in one or more screens of this group.
LANA-H2B inh = blocks KSHV LANA binding to histone H2A/H2B. Q9QR71. cell-free LANA-H2A/H2B peptide, fluorescence polarization. AID 2629. inhibition, % (no concentration beside the values). hit rate 0.6% among 320,000; in the data active = inhibition mostly above about 10%, no sharp cut-off; inactive = mostly below about 6.7%
HDAC3 inh = human HDAC3 inhibition; inhibition, % at 8.3 µM; recombinant HDAC3, fluorogenic peptide/trypsin coupled, fluorescence; AID 2718; O15379; hit rate 0.15% among 320,000; in the data active = inhibition above about 26%, passing the limit was not always enough; inconclusive = no clear call, values can overlap the other calls
m5-HT2A agonist = agonists of mouse serotonin 5-HT2A receptor (HTR2A). P35363. CHO-K1 mHTR2A beta-arrestin complementation, luminescence; percent of 30 µM serotonin response. activation, % at 7.6 µM. hit rate 0.66% among 360,000;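 active = activation above a run cutoff, the mean activation of all tested compounds plus 3 SD, cut at about 14% in these data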
Target sequence (P35363 whole entry, looked up): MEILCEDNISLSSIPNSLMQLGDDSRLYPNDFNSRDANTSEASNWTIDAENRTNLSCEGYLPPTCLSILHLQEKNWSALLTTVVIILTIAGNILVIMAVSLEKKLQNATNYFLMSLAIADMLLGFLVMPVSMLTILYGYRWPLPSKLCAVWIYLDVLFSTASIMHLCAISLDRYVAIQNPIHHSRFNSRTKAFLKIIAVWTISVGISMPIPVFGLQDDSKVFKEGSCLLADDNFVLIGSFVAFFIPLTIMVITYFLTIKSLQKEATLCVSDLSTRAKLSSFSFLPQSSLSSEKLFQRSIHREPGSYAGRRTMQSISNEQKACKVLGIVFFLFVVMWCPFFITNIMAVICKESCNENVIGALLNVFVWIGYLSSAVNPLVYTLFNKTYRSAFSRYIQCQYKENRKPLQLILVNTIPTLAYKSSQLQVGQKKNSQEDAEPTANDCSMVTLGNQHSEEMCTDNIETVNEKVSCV
CTSL1 counter = cathepsin L1 inhibition, PFM18AAP counter-screen; recombinant F. hepatica cathepsin L1, Z-Leu-Arg-MCA fluorescence; inhibition, % at 5.96 µM; hit rate 0.49% among 300,000; AID 1906;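 active = inhibition above the mean of all tested compounds plus 3 SD, set per screening campaign, cut at about 17% in these data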
Hits are given with their value; 0 = inactive; ? = inconclusive; - = no result shown; + = active, no number; ! = not confirmed by another sample.

SMILES | LANA-H2B inh | HDAC3 inh | m5-HT2A agonist | CTSL1 counter
C=CCn1c(SCC(=O)c2cccs2)nc2sc(C)c(C)c2c1=O | 0 | 0 | 0 | 0
Cn1c(SCC(=O)Nc2ccc(N3CCOCC3)c(Cl)c2)nnc1-c1ccccc1 | 40.3 | 0 | - | 0
Cc1cccc(-c2nc3c(c(SCC(=O)N4CCOCC4)n2)Cc2c(CO)cnc(C)c2O3)c1 | 18 | 0 | 0 | 0
COc1ccc(S(=O)(=O)CCC(=O)N2CCN(c3ccc(C(C)=O)cc3)CC2)cc1 | 13 | 0 | 0 | 0
C/C=C/C(=O)N1CC2(CC(c3cccc(NC(=O)/C(C)=C/C)c3)=NO2)C[C@H]1C(N)=O (some centres not stated) | 0 | 0 | 0 | 18.5
CCNc1nc(Oc2ccc(=O)n(-c3ccccc3)n2)nc(N(C)C)n1 | 0 | 0 | 0 | 0
COc1cccc(S(=O)(=O)N(C)C[C@H]2OCc3cn(nn3)CCCC(=O)N([C@@H](C)CO)C[C@@H]2C)c1 | - | - | 0 | -
COCCNC(=O)C(=O)NCC1OCCN1C(=O)c1ccc(Cl)cc1 (configuration not stated) | 0 | 0 | 0 | 0
CC(C)CCN1C(=O)c2cccc3c(N)ccc(c23)C1=O | 14 | 0 | 0 | 0
O=C(NNC(=S)NCCc1ccccc1)c1ccc(Br)s1 | 0 | 0 | 0 | 18.2
CCc1nc2ccc(C(=O)N3CCN(C(=O)c4ccco4)CC3)cn2c1N(C)C(=O)Nc1ccccc1OC | - | - | 0 | -
Nc1ccc2c(c1)C(=O)C(=O)c1ccccc1-2 | 0 | 0 | 0 | 112.2
Cc1cc(C)nc(/N=C2\NC(=O)CC(C(=O)O)N2c2ccc(Oc3ccccc3)cc2)n1 (configuration not stated) | 0 | 0 | 0 | 36.8
O=C(CCOc1ccccc1)Nc1ccc([N+](=O)[O-])cc1 | 15 | 0 | 0 | 0
CCCCN(C(=O)CSc1nnc(-c2ccccc2OC)n1C)c1c(N)n(Cc2ccccc2)c(=O)[nH]c1=O | + | 0 | 0 | 0
COCCn1c(SCC(=O)c2c(N)n(C3CC3)c(=O)[nH]c2=O)nnc1-c1cccc(C)c1 | 0 | 0 | 0 | -
COc1ccc(C2/C=C\CN(C(=O)C3CCCCC3)CC(=O)N2Cc2ccc(F)cc2)cc1 (configuration not stated) | 0 | 0 | 0 | 0
COc1cc2c(cc1OC)C(c1ccc(O)cc1)NCC2 (configuration not stated) | 0 | 0 | 0 | 0
COc1ccc(CCN(C)C(=O)CCNS(=O)(=O)c2ccccc2C(F)(F)F)cc1OC | 0 | 0 | 0 | -
CCCCC(=O)N(C)c1c(C)nc2ccc(C(=O)N3CCN(C(=O)c4ccco4)CC3)cn12 | - | - | 0 | -
O=C(O)c1ccc(O)cc1O | 28 | 0 | 0 | -
CC1=NN(c2ccccc2)C(=O)C1N=Nc1ccc(C)cc1 (configuration not stated) | 0 | 0 | - | 0
CCOc1cc(C(=O)NC2CC(C)(C)NC(C)(C)C2)cc(OCC)c1OCC | 0 | 0 | 0 | 0
COC(=O)C1=NN(c2cccc3ccccc23)C2C(=O)N(c3ccccc3OC)C(=O)C12 (configuration not stated) | 0 | 0 | 0 | 19.0
CC(=O)n1cc(/C=N/NC(N)=S)c2ccccc21 | 0 | 0 | 0 | 95
SMILES | LANA-H2B inh | HDAC3 inh | m5-HT2A agonist | CTSL1 counter
CC(C)Oc1ccc(CN2CCC(n3nccc3NC(=O)CCc3ccccc3)CC2)cc1 | 0 | 0 | 0 | 0
CC(C)(C)OC(=O)NCCCCCc1nnc(SCc2c(F)cccc2Cl)o1 | 14 | 0 | 0 | 0
COc1cc(/C=C/C(=O)O)cc(S(=O)(=O)Nc2ccccc2Oc2ccccc2)c1OC | 0 | 0 | 0 | 20.8
Cc1ccc(S(=O)(=O)N2CCCCC2)cc1NC(=O)CNc1ccc(C(F)(F)F)cc1 | 0 | 0 | 0 | 0
CC1(c2ccc3c(c2)OCCO3)NC(=O)N(CC(=O)Nc2ccccc2F)C1=O (configuration not stated) | - | - | 0 | -
COc1ccc(-c2cc3c(=O)n(CC(=O)NCCCN4CCC(Cc5ccccc5)CC4)ncn3n2)cc1 | 0 | 0 | 0 | 20
COc1ccc(N(Cc2cc(=O)[nH]c3ccccc23)C(=O)C(C)C)cc1 | 0 | 0 | 0 | 0
O=C1C=C(NCCN2CCOCC2)C(=O)c2cnccc21 | 0 | 0 | - | 100
Cc1ccc[n+](CC(=O)Nc2ccc([N+](=O)[O-])cc2)c1 | 0 | 0 | 0 | 31
CCn1c(SCC(=O)OCc2ccccc2)nc2c1c(=O)n(C)c(=O)n2C | 0 | 32 | 0 | 0
CCN(CC(=O)Nc1ccc(NC(C)=O)cc1)C(=O)c1ccc2c(c1)OCO2 | 22.1 | 0 | 0 | -
CCOc1cc(C(=O)N=c2sccn2C)ccc1OC(F)F | 20 | 0 | 0 | 0
CC(C)OC(=O)c1ccc(OC(=O)c2cccnc2)cc1 | 0 | 47 | 0 | 0
COc1cccc(/C=N/NC(N)=S)c1OCc1ccccc1Cl | 0 | 0 | 0 | 0
COc1ccc(-c2nnc(N3CCCCC3)c3ccccc23)cc1 | 0 | 0 | 0 | 0
CCOC(=O)c1sc2nc3c(SCC(=O)O)cc(C(=O)c4cc(F)ccc4O)cn3c(=O)c2c1C | 22 | 0 | 0 | 0
COc1ccccc1CNC(=O)C(=O)NCC1OCCCN1S(=O)(=O)c1cccs1 (configuration not stated) | 0 | 0 | 17 | 0
Cc1nn(Cc2ccc(F)cc2)c(C)c1NC(=O)c1cc(-c2ccco2)on1 | 13 | 0 | 0 | 0
CC1(CC(=O)N/N=C/c2cc3c(cc2Br)OCO3)OCCO1 | 0 | 0 | 0 | 17
COc1cc(/C=C2\CCCc3c2nc2ccccc2c3C(=O)O)cc(OC)c1O | 0 | 0 | 0 | 0
COc1ccccc1NC(=O)CSc1n[nH]c(-c2ccco2)n1 | - | - | 0 | -
O=C(CCc1ccc(O)cc1)NNC(=S)NCCc1ccccc1 | 0 | 0 | 0 | 0
CC(C(=O)Oc1ccc2c(c1)OCO2)N1C(=O)c2ccccc2C1=O (configuration not stated) | 21 | 0 | - | 0
CCn1c(CNC(=O)c2ccco2)nnc1SCC(=O)Nc1ccccc1Cl | 0 | 0 | 0 | 0
Cc1cccn2c(=O)nc(SCC(=O)NCCc3ccccc3)nc12 | 0 | 0 | 0 | 0
SMILES | LANA-H2B inh | HDAC3 inh | m5-HT2A agonist | CTSL1 counter
COc1cccc(C(=O)NCCC(=O)NCc2cc(=O)n(C)c(=O)n2C)c1 | 0 | 0 | 0 | 0
COC(=O)/C(=C/c1ccco1)NC(=O)c1ccccc1 | 0 | - | 0 | 0
COC(=O)CN(C)C(=O)c1ccccc1OC1CCN(S(C)(=O)=O)CC1 | 0 | 0 | 0 | 0
NC(=S)N/N=C/c1ccccc1OCCSc1ccc(Cl)cc1 | - | - | 0 | 25
N#Cc1ccc(C#Cc2ccc3oc4ccccc4c(=O)c3c2)cc1 | 25 | 0 | 0 | -
O=C(Nc1cccc(F)c1)c1ccc(-c2cccnc2)c2ccoc12 | - | - | 0 | -
CCNC(=O)N1CCCC(C(=O)c2ccc(C(F)(F)F)cc2)C1 (configuration not stated) | 0 | 0 | 0 | 0
CC(C)N1CCN(C(=O)C2CCC(=O)N(CCc3cccc(F)c3)C2)CC1 (configuration not stated) | - | - | 0 | -
N#Cc1c(NC2CCCCC2)nc(-c2ccco2)c2c1CCCC2 | 0 | 0 | 0 | 0
COc1ccccc1C(=O)Nc1nc2cc3c(cc2s1)OCCO3 | 0 | 0 | 23 | 0
CCCNC(=O)C1(C)CCCN(C(=O)c2ccccc2OC)C1 (configuration not stated) | - | - | 0 | -
O=C(NCCN1CCOCC1)c1ccncc1 | 0 | 0 | 0 | 0
CC(C)N(Cc1nccn1C)C(=O)CC1C(=O)NCCN1Cc1ccccc1C(F)(F)F (configuration not stated) | 13 | 0 | 0 | 0
Cc1cccc(NC(=O)CSc2ccc3nnc(-c4cccnc4)n3n2)c1 | 13 | 0 | 0 | 0

Compound activity from PubChem BioAssay.
